Target: Follistatin-related protein 3 (Homo sapiens) (UniProt O95633)
Test: FSTL3 binders on small-molecule microarrays, primary screen, biochemical, small-molecule microarray, 635 nm fluorescence (AID 1105);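 further: score merges emission near 667 nm and signal to noise per printed spot across three slides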
Details: FSTL3 binding, higher = more signal

Chain of Follistatin-related protein 3 (Homo sapiens) (O95633 whole entry, looked up): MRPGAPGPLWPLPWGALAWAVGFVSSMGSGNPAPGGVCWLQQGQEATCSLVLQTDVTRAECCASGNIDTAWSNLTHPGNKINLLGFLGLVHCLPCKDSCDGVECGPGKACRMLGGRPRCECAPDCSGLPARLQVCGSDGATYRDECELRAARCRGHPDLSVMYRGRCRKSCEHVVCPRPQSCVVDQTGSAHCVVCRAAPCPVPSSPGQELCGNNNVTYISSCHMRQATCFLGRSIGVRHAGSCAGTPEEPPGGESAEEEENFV

| Compound | composite z-score |
| --- | --- |
| O=C1O[C@@H](c2ccccc2)[C@@H](c2ccccc2)N2[C@@H](c3ccc(O)cc3)[C@]3(C(=O)Nc4ccccc43)[C@@H](C(=O)Nc3nc4ccccc4s3)[C@H]12 | 0.415 |
| C=C(COC)/C(=C/C[C@@H](OC(=O)c1ccncc1)c1cccc(OCCO)c1)c1cnc2ccccc2c1 | 1.65 |
| O=C1O[C@@H](c2ccccc2)[C@@H](c2ccccc2)N2[C@@H](c3ccccc3OCCO)[C@]3(C(=O)Nc4ccc(C#CCCO)cc43)[C@@H](C(=O)N3CCN(c4ncccn4)CC3)[C@H]12 | 0.315 |
| COC(=O)C[C@H]1O[C@]2(C(=O)N(C)c3ccccc32)[C@@H](C)[C@@H]1[Si](C)(C)c1ccc(C)cc1 | 0.958 |
| Cc1ccc(C(C)CC(O)C2C=CC3C(=O)N(c4ccccc4)C(=O)C3N2Nc2ccc(C(C)C)cc2)o1 (stereo unspecified) | 0.679 |
| C[n+]1ccc(CCCO)cc1 | 0.0584 |
| C=C(COC)/C(=C/C[C@@H](OC(=O)c1ccncc1)c1ccc(CO)o1)c1cnc2ccccc2c1 | 1.57 |
| CCOC(=O)[C@H]1C/C=C/C[C@H](C(=O)OCC)C(=O)O[C@H]2[C@@H](OC)O[C@H](CO)[C@@H](OC(=O)CCc3ccccc3)[C@@H]2OC1=O | -1.53 |
| CCCCC(=C=CC[C@@H](O)c1ccc(OCCO)cc1)C[C@@H](O)COCc1ccccc1 | 0.245 |
| CCCc1cccc(=O)o1 | 0.182 |
| COCC(=C=CC[C@H](O)c1ccc(OCCO)cc1)C[C@H](O)COCc1ccccc1 | 0.944 |
| O=C(NC1CC1)[C@@H]1c2ccccc2C(=O)N(Cc2ccccc2)[C@H]1c1ccc(CO)cc1 | -0.298 |
| COCCOC(=O)N1C(=O)[C@@]2(c3cc(C#CC4=CCCCC4)ccc31)[C@H](C(=O)N1CCN(c3ncccn3)CC1)[C@H]1C(=O)O[C@H](c3ccccc3)[C@H](c3ccccc3)N1[C@@H]2c1ccc(O)cc1 | 1.14 |
| O=C1C2C=CC(C(O)c3cc(C(F)(F)F)cc(C(F)(F)F)c3)N(Nc3ccc([N+](=O)[O-])cc3)C2C(=O)N1c1ccccc1 (stereo unspecified) | 1.39 |
| C=CCOC(=O)[C@@H]1[C@H]2C(=O)O[C@H](c3ccccc3)[C@H](c3ccccc3)N2[C@H](c2ccc(OCCOC(=O)[C@H]3C[C@H]4C(=O)N[C@@H](CCCCNC(C)=O)C(=O)N4[C@H]3c3cccc(OCCO)c3)cc2)[C@@]12C(=O)Nc1ccc(I)cc12 | 1.23 |
| COC(=O)[C@@]1(Cc2ccccc2)[C@H]2c3cc(C(=O)N4CCCC4)n(C[C@H](O)CO)c3C[C@H]2CN1C(=O)c1ccccc1 | 0.0783 |
| COCCCNC(=O)[C@]1(CCC(=O)OC(C)(C)C)N=C(c2ccc(OCCCO)cc2)O[C@@H]1c1ccccc1 | -0.47 |
| COCCOC(=O)N1C(=O)[C@@]2(c3cc(C#CC4=CCCCC4)ccc31)[C@H](c1ccccc1OCCO)N1[C@H](c3ccccc3)[C@H](c3ccccc3)OC(=O)[C@H]1[C@@H]2C(=O)N1CCc2cc(OC)c(OC)cc2C1 | 1.4 |

| Compound | composite z-score |
| --- | --- |
| CC(C)(C)OC(=O)CC[C@]1(C(=O)N2CCOCC2)N=C(c2ccc(OCCCO)cc2)O[C@H]1c1ccccc1 | 0.0033 |
| COCCOC(=O)N1C(=O)[C@@]2(c3cc(C#CC4=CCCCC4)ccc31)[C@H](c1ccc(O)cc1)N1[C@H](c3ccccc3)[C@H](c3ccccc3)OC(=O)[C@H]1[C@@H]2C(=O)Nc1nc2ccccc2s1 | 1.19 |
| CC1CC/C=C\[C@H]2OC34C=CCN(c5ccc6ccccc6c5)C(=O)[C@H]3N(C(CO)C(C)C)C(=O)[C@@H]4C2C(=O)O1 (stereo partly specified) | -0.163 |
| CC(C)CNC(=O)[C@@H]1c2ccccc2C(=O)N(Cc2cc(F)cc(C(F)(F)F)c2)[C@H]1c1ccc(CO)cc1 | 0.328 |
| C=C[C@H](COC(C)=O)NS(=O)(=O)c1ccc(Br)cc1 | 0.128 |
| CC(C)CN1C(=O)[C@@]2(Cc3ccccc31)c1ccccc1C(=O)N(Cc1ccccc1C(F)(F)F)[C@H]2c1ccc(CO)cc1 | -0.676 |
| O=C(CS)NCCCCCCNC(=O)[C@H]1C[C@H]2C(=O)N[C@@H](Cc3ccccc3)C(=O)N2[C@H]1c1cccc(OCCO)c1 | 1.52 |
| CCOC(=CC(=O)OC)CC(O)c1cccc(Cl)c1 (stereo unspecified) | -0.151 |
| O=C1C[C@]2(c3ccc([N+](=O)[O-])cc3)C(=O)N(Cc3ccccc3)c3cc(CO)ccc3[C@H]2N1CC12CC3CC(CC(C3)C1)C2 | -0.791 |
| C=CCN1C(=O)[C@@]2(O[C@@H](CCO)[C@H]([Si](C)(C)c3ccc(OC)cc3)[C@H]2C)c2cc(N3C(=O)c4ccccc4Oc4ccccc43)ccc21 | -0.0233 |
| CCOC(=O)[C@H]1C/C=C/C[C@H](C(=O)OCC)C(=O)O[C@H]2[C@@H](OC)O[C@H](CO)[C@@H](OC(=O)Nc3ccc(OC)cc3)[C@@H]2OC1=O | 1.29 |
| COC(=O)C(CC#Cc1ccc2c(c1)[C@]1(C(=O)N2)[C@H](C(=O)O)[C@H]2C(=O)O[C@H](c3ccccc3)[C@H](c3ccccc3)N2[C@@H]1c1ccccc1OCCO)C(=O)OC | 1.06 |
| C=CCC(OC(C)=O)[C@@H]1[C@@H](N(Cc2cc3ccccc3o2)C(=O)c2ccc(C)cc2)c2cc(OCCCO)ccc2N1C(=O)Cc1ccc2ccccc2c1 (stereo partly specified) | -0.32 |
| Cc1ccc(S[C@]2(C(=O)NC3CC3)CC(=O)N(Cc3ccccc3Cl)[C@@H]2c2ccc(CO)cc2I)cc1 | 0.41 |
| C=CCOC(=O)[C@@H]1[C@H]2C(=O)O[C@H](c3ccccc3)[C@H](c3ccccc3)N2[C@H](c2ccc(OCCOC(=O)[C@H]3C[C@H]4C(=O)N[C@@H](CCCCN(C)C)C(=O)N4[C@H]3c3cccc(OCCO)c3)cc2)[C@@]12C(=O)Nc1ccc(I)cc12 | 1.32 |
| O=C1NC(=O)C2C1C=CC(C(O)c1ccc(Br)cc1)N2Nc1ccccn1 (stereo unspecified) | 0.28 |
| O=C1NC(=O)C2C1C=CC(C(O)c1c(F)cccc1Cl)N2Nc1ccccn1 (stereo unspecified) | 0.262 |
| [N-]=[N+]=Nc1ccccc1[C@H]1OC(c2ccc(OCCCO)cc2)=N[C@@]1(CCS(=O)(=O)c1ccccc1)C(=O)N1CCCCC1 | 0.801 |

— PubChem BioAssay
